About 13,000 (27%) of roughly 48,000 compounds showed an effect of 50% or more. The list shows a part of the results.
What follows are compounds tested on Wolbachia pipientis (assay: Anti-Wolbachia Cell-Based Screen). Settings: 5 µM.
Format: functional
Design: scale not given: in the data most compounds retested in dose-response had high values

Structure (SMILES) | Percent Effect
CO[C@H]1CN(CC2CCOCC2)[C@@H]2CCCO[C@H]12.O=C(O)C(F)(F)F | 117.1%
Cc1cccc(CN2C[C@@H]3CCCO[C@@H]3[C@H](NS(C)(=O)=O)C2)n1 | 6.966%
O=C(O)C(F)(F)F.O=C(O)C(F)(F)F.O=C1CC2(CCN(Cc3cccnc3)C2)CN1c1cccc(F)c1 (stereo not drawn) | 15.74%
O=C(Cc1ccsc1)N1CCN(CCOc2ccccc2)CC1 | -6.082%
CC[C@H]1CN2CC[C@H]1C[C@@H]2CNCc1ccc(N(C)C)cc1 | 11.9%
COCc1cn(C[C@H]2CC3CCN2C[C@@H]3C(=O)Nc2ccccc2)nn1 (stereo partly drawn) | -0.5907%
Cc1noc(CN2CC=C(c3cnn(C4CCS(=O)(=O)C4)c3)CC2)n1 (stereo not drawn) | -14.25%
Cc1nc(CN2CCO[C@H]3[C@@H](OCc4ccccn4)CC[C@@H]32)cs1.O=C(O)C(F)(F)F.O=C(O)C(F)(F)F | 8%
FC1(F)CCNCC12CCN(c1cccnc1)C2.O=C(O)C(F)(F)F.O=C(O)C(F)(F)F (stereo not drawn) | -21.44%
COc1ccccc1OCCCN1CC=C(c2cnn(C)c2)CC1 | 5.6%
CC(C)c1cc(CN2CCNCC2)no1 | 116.8%
O=C1CSC(c2ccsc2)c2sccc2N1 (stereo not drawn) | 0.8024%
NC(=O)CN1CCCCC1c1ccc(-n2ccnc2)nc1 (stereo not drawn) | 114.9%
CC(C)[C@@H]1CN(C(=O)C2(c3ccccc3)CCN(C)CC2)C[C@H]1C(=O)O | 1.772%
c1cc(CN2CCOC3(CCCC3)C2)no1 | -7.47%
Cc1ccc(CN2C[C@H]3OC(=O)N(Cc4ccccn4)[C@H]3C2)o1 | 4.449%
CO[C@@H]1CCN(Cc2cccs2)[C@@H]2CN(Cc3ccncc3)C[C@@H]21.O=C(O)C(F)(F)F.O=C(O)C(F)(F)F.O=C(O)C(F)(F)F | 96.91%
COCCN(C)C(C)Cc1ccccc1OC (stereo not drawn) | -4.833%
COc1c(CNCCc2c[nH]c3ccccc23)c(C(C)C)nn1C | 95.04%
COCCNc1nc2c(c(NCc3cnc(C)c(C)c3)n1)CCNCC2 | 2.827%
CN(C)Cc1cncc2c1CCN(Cc1ccoc1)C2.Cl.Cl.Cl | 105%
O=C(O)C(F)(F)F.O=S1(=O)NCC2(CCNCC2)COc2ccccc21 | -6.327%
CC(C)N(C)Cc1cncc2c1CCN(CC1CC1)C2.Cl.Cl.Cl | 102.9%
Cc1cnn(CC(C)NCCc2cccs2)c1 (stereo not drawn) | 11.98%

Structure (SMILES) | Percent Effect
Cc1nn(C)c(C)c1C(C(=O)O)N1CC=C(c2ccccc2)CC1 (stereo not drawn) | -20.97%
Cc1ccc(CN2C[C@@H]3CN(c4ncc(F)cn4)C[C@@H]3C2)cc1.O=C(O)C(F)(F)F | 6.106%
O=C(Nc1cccnc1)[C@H]1COC[C@H]2CN(C3CCCC3)C[C@H]21.O=C(O)C(F)(F)F.O=C(O)C(F)(F)F | 10.99%
COc1ncccc1CN1CC[C@H]2O[C@@H](c3nnc(C)o3)CC[C@H]21 | -10.73%
CCCN1CCN(C(=O)c2cnccc2C)[C@H]2CS(=O)(=O)C[C@H]21 | -10.68%
Cc1cc(CN2C[C@@H]3CCCO[C@@H]3[C@H](Nc3ccccn3)C2)no1.O=C(O)C(F)(F)F.O=C(O)C(F)(F)F | 7.146%
CCOC(C)c1noc(CN(C)C(=O)C2C(C)(C)C2(C)C)n1 (stereo not drawn) | 12.97%
Cc1ccc(CN2C[C@@H](OCc3ccccn3)[C@H]3COC[C@H]32)o1.O=C(O)C(F)(F)F.O=C(O)C(F)(F)F | 91.93%
COc1c(CNCCc2c[nH]c3ccccc23)c(C)nn1C | 86.16%
Cc1cccc(CN2C[C@@H]3OCCN(S(=O)(=O)N(C)C)[C@@H]3C2)n1 | 2.928%
Cc1ccc(C(=O)N2C[C@H](N3CCOCC3)[C@@H]3OCCC[C@@H]32)cn1.O=C(O)C(F)(F)F.O=C(O)C(F)(F)F | 103.6%
Cc1nnc([C@@H]2CC[C@@H]3[C@@H](CCN3Cc3ccccn3)O2)o1.O=C(O)C(F)(F)F.O=C(O)C(F)(F)F | -6.583%
CCN1CCC2(CC1)CN(CCO)c1ccccc12 | -10.11%
CCCc1nc(N2CCCC3(CCNC3)C2)c2cnn(C)c2n1 (stereo not drawn) | -0.0368%
O[C@@]1(CNCCCOc2cccnc2)CCCN2CCCC[C@@H]21 | -22.25%
c1cc(CN2CCSC3(CCCCC3)C2)no1 | -28.1%
CCC(C(=O)N1CCCSCC1)N1CCCC1=O (stereo not drawn) | 0.6755%
CCc1noc(CC)c1CC(=O)N1CCCC(N2CCCCC2)C1 (stereo not drawn) | -13.04%
Cc1ccc(N2CC[C@@H]3[C@@H]2CCN3Cc2ccsc2)nn1.O=C(O)C(F)(F)F.O=C(O)C(F)(F)F | 101.6%
O=C(NC[C@H]1C[C@@H]2CCN1C[C@@H]2CN1CCOCC1)Nc1ccsc1 | 0.8179%
COCCN1C[C@@H]2OCCN(c3ccnc(N(C)C)n3)[C@@H]2C1 | 104.4%
c1cnc(N2CCCC3(CCN(Cc4cccs4)C3)C2)nc1 (stereo not drawn) | 109.3%
O=C(Cc1ccc(O)c(F)c1)N1CCN(CC2CC2)[C@@H]2CS(=O)(=O)C[C@@H]21 | -17.2%
CCc1ccccc1OCCNCCc1c[nH]cn1 | -3.829%

Structure (SMILES) | Percent Effect
CCS(=O)(=O)N1CC[C@H](OC)[C@H]2CN(Cc3ccncc3)C[C@H]21.O=C(O)C(F)(F)F.O=C(O)C(F)(F)F | 4.967%
Cc1cccc(CN2C[C@H](NS(C)(=O)=O)[C@@H]3OCCC[C@@H]32)n1.O=C(O)C(F)(F)F.O=C(O)C(F)(F)F | -8.995%
O=C(O)C(F)(F)F.c1cnc(NC[C@@H]2CCC[C@@H]3CN(Cc4csnn4)C[C@@H]32)nc1 | 17.75%
Cc1noc(C)c1CN1C[C@H]2CN(Cc3cccc(F)c3)C[C@H]2C1.O=C(O)C(F)(F)F.O=C(O)C(F)(F)F | 97.06%
COC(=O)C(CO)NC(=O)c1cn(Cc2ccccc2F)nn1 (stereo not drawn) | -17.52%
CN1CCN(Cc2ccoc2)Cc2cccnc21 | -15.03%
Cc1nc(CN2CCC3(C2)CN(C(=O)c2conc2C)C3)cs1 | 97.08%
Fc1cnc(N2CCN3C[C@H](Oc4cncnc4)C[C@H]3C2)nc1.O=C(O)C(F)(F)F.O=C(O)C(F)(F)F | 110.2%
Cc1noc(C)c1CN1CCCC2(CCN(C(=O)C3CC3)C2)C1 (stereo not drawn) | 106.9%
O=C(O)C(F)(F)F.O=C(O)C(F)(F)F.O=C(O)C(F)(F)F.c1ccc(CN2CC[C@@H]3[C@@H](CO[C@@H]3CNc3ncccn3)C2)nc1 | 94.77%
O=C(O)C(F)(F)F.O=C(O)C(F)(F)F.O=C(O)C(F)(F)F.c1ccc(CO[C@@H]2CN(Cc3cccnc3)[C@@H]3COC[C@@H]32)nc1 | 110.7%
Cn1ccnc1CN1CC2(CCN(Cc3ccncc3)C2)C1 | -5.589%
CC(C)COc1ccc(C2SCC(=O)Nc3c2c(=O)[nH]n3C(C)C)cc1 (stereo not drawn) | 105.8%
CNC(=O)[C@H]1C[C@@H]2CN(Cc3cccnc3OC)C[C@@H]2N1C(C)C.O=C(O)C(F)(F)F.O=C(O)C(F)(F)F.O=C(O)C(F)(F)F | 5.567%
O=C(C1CCCC1)N1CCO[C@@H]2CNC[C@@H]21 | -1.725%
CCN1CCN(Cc2nc(C)no2)CC1 | 8.697%
Cc1cc(CN2C[C@@H]3CCCO[C@@H]3[C@H](NS(C)(=O)=O)C2)no1.O=C(O)C(F)(F)F | -7.292%
CN1CCCC(c2ccc(N3CCOCC3)cn2)C1.Cl (stereo not drawn) | 96.78%
Cc1cc(C)c(CNc2ncnc3ccsc23)c(=O)[nH]1 | 1.6%
Cc1cc(C(=O)N2CCC3(CCN3Cc3ccc(F)cc3)C2)no1.O=C(O)C(F)(F)F (stereo not drawn) | -18.68%
Cc1noc(C)c1CN1CCCC2(CCN(CC3CCCC3)C2)C1.O=C(O)C(F)(F)F (stereo not drawn) | 102.6%
CCCN1CCC(c2nc3ccc(C)cn3n2)CC1.O=C(O)C(F)(F)F | 104.2%
CO[C@H]1CN(Cc2ccc(C)o2)[C@@H]2CCCO[C@H]12.O=C(O)C(F)(F)F | -4.054%
O=C1CO[C@H]2CN(C3CCOCC3)C[C@H]2N1Cc1ccncc1 | -21.59%

Structure (SMILES) | Percent Effect
Cn1ccnc1NC[C@@H]1CCC[C@@H]2CN(Cc3cccnc3)C[C@@H]21.O=C(O)C(F)(F)F | 109.4%
O=C1[C@@H]2CCN(Cc3ccoc3)C[C@@H]2OCCN1c1cccnc1 | 8.449%
COCC(=O)NC[C@H]1C[C@@H]2CCN1C[C@@H]2c1cc(-c2cccs2)nn1C | -7.322%
O=C(CC1CC1)N[C@@H]1CN(Cc2ccncc2)C[C@@H]2CCCO[C@@H]21.O=C(O)C(F)(F)F.O=C(O)C(F)(F)F | -9.965%
COc1ccc(C2SCC(=O)Nc3ccsc32)cc1OC (stereo not drawn) | -3.857%
CC(C)N1[C@H](CN(C)C)C[C@@H]2CN(c3ncc(F)cn3)CC[C@@H]21.O=C(O)C(F)(F)F.O=C(O)C(F)(F)F.O=C(O)C(F)(F)F | 3.695%
Cc1csc([C@@H]2C[C@@H]3CCN(Cc4cc(C)on4)C[C@H]3O2)n1 | 98.39%
CN(C)C[C@]12COC[C@H]1CN(Cc1ccc3ccccc3n1)C2.O=C(O)C(F)(F)F.O=C(O)C(F)(F)F.O=C(O)C(F)(F)F | -5.05%
O=C1O[C@@H]2CN(Cc3ccsc3)C[C@@H]2N1Cc1ccccn1 | -2.572%
O=C(NCC1CC1)[C@@H]1C[C@@H]2OCCN[C@@H]2C1.O=C(O)C(F)(F)F | 8.68%
CC1C(=O)Nc2cccnc2N1S(=O)(=O)c1ccc(C#N)c(Cl)c1 (stereo not drawn) | 12.36%
N#Cc1ccc(NC2CCN(c3ncccn3)CC2)cc1C(F)(F)F | -29.96%
Fc1cnc(N2CC3(CCN(CC4CC4)C3)C2)nc1.O=C(O)C(F)(F)F | 6.625%
CN(C)CCN1C(=O)C2(CCN(CC3CC3)CC2)c2ccccc21.O=C(O)C(F)(F)F.O=C(O)C(F)(F)F | 113.1%
CC(c1ccccc1F)N1CCN(C(=O)Cc2ccncc2)CC1 (stereo not drawn) | -4.813%
Cc1nc(COC[C@H]2CC[C@H]3NCC[C@H]3O2)cs1.Cl.Cl | -19.37%
CCN1CCNC(=O)C12CCN(C(=O)Cc1ccccn1)CC2 | 118.9%
Cc1cc(CN2CC[C@H]3C[C@H](c4nc(C5CC5)cs4)O[C@@H]3C2)no1 | 106.7%
O=C(C1CCC1)N1CCC2(CC1)CNCCO2 | -23.25%
CN(CCOCC1CC1)C(=O)Nc1ccc(C#N)c(Cl)c1 | 80.92%
CN(C)CCN1CCCC12CCN(C(=O)c1ccncc1)CC2.O=C(O)C(F)(F)F.O=C(O)C(F)(F)F | 105%
